From PubChem BioAssay (NCATS)
Inconclusive results are not listed. Entries that show only a call come without a potency. Calls of active or inactive are those of the source. Calls come from the whole dose curve; as a rule, active = well fitted curve in the direction sought with a large enough effect; inconclusive = small, poorly fitted or top-dose-only effect, or another doubt; inactive = no such curve, though single readings can be large; an effect the other way counts as inactive or inconclusive.

What was measured:
[1] = Primary qHTS for inhibitors of La Crosse Virus (LACV) - induced cell death in SH-SY5Y cells (AID 1508616);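 note: top concentration of the series differs between compounds; higher means more rescue of cells from virus-induced death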
Summary of the method: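 SH-SY5Y cells (6000/well) plated 24 h, then given compounds by pin transfer and LACV at 0.01 MOI for 6 days at 37C. Viability measured by ATPLite luminescence, normalized to infected DMSO and uninfected DMSO.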

[2] = biological target: Calcium and integrin-binding protein 1 (Homo sapiens) (UniProt Q99828); test: Validation qHTS for Identification of Calcium Integrin Binding protein 1 (CIB1) Competitor (AID 1508618)
Summary of the method: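 CIB1-GST (1 uM final) in 5 mM HEPES pH 7.4, 125 mM NaCl, 5 mM CaCl2, 0.01% Tween20 was preincubated 15 min at room temperature with compound (up to 114 uM), then FITC-alphaIIb peptide (100 nM) added for 15 min; fluorescence polarization read.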

[3] = Primary qHTS for small molecule stabilizers of the endoplasmic reticulum resident proteome: Secreted ER Calcium Modulated Protein (SERCaMP) assay (AID 1508630)
Summary of the method: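 GLuc-SERCaMP-expressing SH-SY5Y cells, pretreated 16 h with compound, are challenged with thapsigargin to empty ER calcium stores; after 4 h, coelenterazine is added directly to the medium and luminescence is imaged.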

Papain (Carica papaya) = Papain (Carica papaya) (UniProt P00784); test: Primary qHTS assay for inhibitors of the protease papain (AID 1645873);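 note: papain turnover of Z-FR-AMC read as the AMC fluorescence gain over 10 min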; note: potency is the fitted concentration of half-maximal effect
Chain of Papain (Carica papaya) (P00784 whole entry, looked up): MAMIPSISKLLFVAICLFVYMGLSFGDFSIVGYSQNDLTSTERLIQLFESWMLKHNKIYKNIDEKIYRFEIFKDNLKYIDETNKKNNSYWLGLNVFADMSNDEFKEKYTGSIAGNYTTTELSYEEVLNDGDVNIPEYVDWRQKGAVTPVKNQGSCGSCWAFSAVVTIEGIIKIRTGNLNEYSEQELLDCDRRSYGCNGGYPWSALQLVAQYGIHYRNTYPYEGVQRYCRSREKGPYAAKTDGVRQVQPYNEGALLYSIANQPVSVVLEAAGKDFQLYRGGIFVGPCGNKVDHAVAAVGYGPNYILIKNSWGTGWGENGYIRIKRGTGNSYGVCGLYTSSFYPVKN

Chain of Calcium and integrin-binding protein 1 (Homo sapiens) (Q99828 whole entry, looked up): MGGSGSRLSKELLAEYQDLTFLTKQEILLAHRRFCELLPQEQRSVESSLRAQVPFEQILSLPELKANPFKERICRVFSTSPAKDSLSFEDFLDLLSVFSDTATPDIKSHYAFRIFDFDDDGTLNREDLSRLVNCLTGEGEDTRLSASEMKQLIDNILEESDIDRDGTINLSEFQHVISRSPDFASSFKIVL

Structure (SMILES)	Potency [1]	Potency [2]	outcome [3]	Potency (Papain (Carica papaya))
C[N+](C)(C)CC#CCN1CCCC1=O	inactive	inactive	inactive	inactive
O=S1(=O)N(CCN2CC=C(c3c[nH]c4cc(F)ccc34)CC2)c2cccc3c2N1CCC3	inactive	inactive	inactive	inactive
NCCCP(=O)(O)O	inactive	inactive	inactive	inactive
CC(=O)OCC1=C(C(=O)O)N2C(=O)[C@@H](NC(=O)CCC[C@@H](N)C(=O)O)[C@H]2SC1	inactive	inactive	inactive	–
C=CCN1CCC23c4c5ccc(O)c4O[C@H]2C(=O)CC[C@@]3(O)C1C5 (some centres not stated)	inactive	inactive	inactive	inactive
CCCN1CC[C@@H]2c3cc(O)ccc3CC[C@@H]21	inactive	inactive	inactive	inactive
NCCc1c[nH]c2ccc(C(N)=O)cc12	inactive	inactive	inactive	inactive
CCCN(CCC)[C@H]1CCc2c(F)ccc(O)c2C1	inactive	inactive	inactive	inactive
CCS(=O)(=O)Nc1cccc(C(=C2CCCCC2)c2cnc[nH]2)c1	inactive	inactive	inactive	inactive
COc1ccc2[nH]c3c(c2c1)CCNC3	inactive	inactive	inactive	–
Cc1sc2ccccc2c1CC1=NCCN1	inactive	inactive	inactive	28.2 µM (active)
NC(N)=NOCC[C@H](N)C(=O)O	inactive	inactive	inactive	inactive
COC(=O)N1CCN(C(=O)Cc2ccc(Cl)c(Cl)c2)C(CN2CCCC2)C1 (configuration not stated)	inactive	inactive	inactive	inactive
N=C(N)c1ccc(CS(=O)(=O)F)cc1	inactive	inactive	inactive	inactive
N[C@@]1(C(=O)O)CC[C@@H](C(=O)O)C1	inactive	inactive	inactive	inactive
CC(C)(O)[C@@H]1C2OC(=O)[C@@H]1[C@]1(O)C[C@H]3O[C@]34C(=O)O[C@H]2[C@]14C (tested in a mixture with another compound)	inactive	inactive	inactive	inactive
